# A selection: hits, their analogues and other compounds. The true share with any hit is near 27%.
# CYP2C9 inh = blocks human cytochrome P450 2C9. inhibition, % at 5 µM. P11712. actives 20% (n = 96,000). CYP2C9 Supersomes, luciferin-H conversion, luminescence;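 active means blocking of liver enzyme CYP2C9 beyond about 50% at 5 µM, limit read from the data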
# Target sequence (P11712 whole entry, looked up): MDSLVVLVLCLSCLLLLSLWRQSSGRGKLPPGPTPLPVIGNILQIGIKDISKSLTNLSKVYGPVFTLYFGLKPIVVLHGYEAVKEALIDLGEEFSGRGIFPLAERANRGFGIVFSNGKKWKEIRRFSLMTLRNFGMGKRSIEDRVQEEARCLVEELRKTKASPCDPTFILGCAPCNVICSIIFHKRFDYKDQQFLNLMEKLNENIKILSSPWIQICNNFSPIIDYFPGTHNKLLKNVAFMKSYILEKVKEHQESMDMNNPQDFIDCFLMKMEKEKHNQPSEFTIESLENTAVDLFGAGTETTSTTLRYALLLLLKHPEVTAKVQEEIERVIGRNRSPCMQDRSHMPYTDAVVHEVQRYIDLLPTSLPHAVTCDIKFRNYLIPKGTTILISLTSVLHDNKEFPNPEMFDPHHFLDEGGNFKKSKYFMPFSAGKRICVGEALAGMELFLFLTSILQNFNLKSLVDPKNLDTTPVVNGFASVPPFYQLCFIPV
# CYP2C19 inh = human CYP2C19 inhibition. P33261. CYP2C19 Supersomes, luciferin-H EGE luminescence, 30 min. inhibition, % at 5 µM. actives 21% (n = 96,000);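 active means CYP2C19 inhibition above a set limit at 5 µM in the primary screen, cut at about 50% in these data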;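 further: plate controls were negative control wells for no effect and 2.5 mM tranylcypromine positive control for full effect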
# CYP2C9 activ = CYP2C9 (human) activation. P11712. recombinant CYP2C9, luciferin-H conversion, luminescence; active compounds read high; factor 1 = untreated enzyme, 0 = blocked. activation factor at 5 µM. actives 1.4% (n = 96,000). AID 1024;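 active means activation factor of 2 or more for CYP2C9 at a 5 µM dose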;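 further: 0 = sulfaphenazole-blocked wells and 1 = vehicle-only wells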
# EphB4 antag = antagonists of human EphB4-ephrin-B2 interaction; actives 0.15% (n = 97,000); AID 720; P54760; inhibition, % at 7 µM; EphB4 LBD / TNYL-RAW-Alexa532 peptide, fluorescence polarization;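 active means inhibition above the screen-wide mean inhibition plus 3 SD, cut at about 15% in these data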;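 further: 0% = DMSO wells and 100% = excess unlabeled TNYL-RAW peptide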
# CYP2C19 act = increases human CYP2C19 enzyme activity; recombinant CYP2C19, luciferin-H EGE luminescence; active compounds read high; 0 = fully inhibited enzyme, 1 = untreated enzyme; 96,000 tested, under 10 active; activation factor at 5 µM; P33261;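 active means activation factor of at least 2 at 5 µM in the primary screen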;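 further: 0 = wells with 2.5 mM tranylcypromine and 1 = vehicle-only wells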
# Numbers without * were called inactive; . = not tested or not shown.
SMILES,CYP2C9 inh,CYP2C19 inh,CYP2C9 activ,EphB4 antag,CYP2C19 act
COc1ccccc1-c1nc(-c2ccccn2)no1,31.3,79.1*,0.7,5.5,0.2
O=C(CCC(=O)N1CCN(S(=O)(=O)c2ccc(Cl)cc2)CC1)NC1CCCc2ccccc21 (stereo not drawn),28.2,46.8,0.7,-1.1,0.5
COc1ccc(S(=O)(=O)N(CC(N)=O)C2CCCCC2)cc1Cl,40.9,72.4*,0.6,3.7,0.3
COCCNC(=O)C(C)N(c1ccc(OC)cc1)S(C)(=O)=O (stereo not drawn),-28.7,23.3,1.3,-7.6,0.8
COc1ccc(CCNc2oc(-c3ccco3)nc2C#N)cc1,.,.,.,4.1,.
Cc1cc(C)nc(NC(=NCCc2c[nH]c3ccccc23)NC(=O)c2ccco2)n1,99.1*,96.4*,0,-8.1,0
Cc1ccc(N2C(=O)NC3(CCCCC3)C2=O)cc1,8.7,42.1,0.9,.,0.6
CCCCOCCCNC(=O)c1c(-c2ccccc2)noc1C,47.4,67.9*,0.5,2.1,0.3
Cc1ccc(-n2c(-c3cc(C)n(C)n3)n[nH]c2=S)cc1,16.4,12.8,0.8,-1.9,0.9
COc1cc(C2C(C(C)=O)=C(C)Nc3ncnn32)ccc1O (stereo not drawn),-5.8,-14.1,1.1,2.0,1.1
COc1cc(OC)cc(-n2nnnc2SCC(=O)NC2CCCC2)c1,-206.2,13.8,3.1*,2.1,0.9
CCCCCCCC(=O)N/N=C/c1ccco1,10.3,41.5,0.9,3.5,0.6
COc1cc2nc(SCc3c(C)noc3C)n(CCC3=CCCCC3)c(=O)c2cc1OC,74.0*,32.6,0.3,11.7,0.7
CCOC(=O)c1ccc(NCc2ccc(N(C)C)cc2)cc1,3.5,54.1*,1,-2.1,0.5
COc1ccc(NC(=O)c2c(C(F)(F)F)nn(C)c2SCc2ccccc2Cl)cc1,87.2*,24.1,0.1,0.3,0.8
CN1CCN(CC(=O)N2c3ccccc3C(C)(c3ccccc3)CC2(C)C)CC1 (stereo not drawn),-5.0,-3.6,1.1,0.8,1
CCOC(=O)C(=O)Nc1ccc2c(c1)OCO2,3.0,1.1,1,-4.8,1
CC(=O)Nc1ccc(S(=O)(=O)NC2=C(N3CCN(Cc4ccccc4)CC3)C(=O)c3ccccc3C2=O)cc1,79.9*,76.2*,0.2,7.5,0.2
Cc1cc2c(c(=O)n1CCCn1ccnc1)C(c1ccco1)C(C#N)=C(N)O2 (stereo not drawn),100.4*,76.4*,0,-1.5,0.2
O=C(COc1ncnc2ccccc12)NCCC1=CCCCC1,26.8,54.1*,0.7,.,0.5
Nc1ccc(Sc2cnn(-c3ccccc3)c(=O)c2Cl)cc1,91.3*,99.4*,0.1,2.6,0
O=C(O)CSc1nc(-c2ccccc2)nc2c1oc1ccccc12,91.2*,6.9,0.1,0.5,0.9
N#Cc1c(N)nc(SCC(=O)NC2CCCCC2)c(C#N)c1-c1ccc(Cl)cc1,-10.1,-5.0,1.1,-7.8,1.1
Cc1ccc2nsnc2c1S(=O)(=O)NCc1cccnc1,20.0,29.3,0.8,-1.9,0.7
CC(NC(=O)Cn1c(=O)[nH]c2ccsc2c1=O)C12CC3CC(CC(C3)C1)C2 (stereo not drawn),0.5,-6.6,1,3.5,1.1
SMILES,CYP2C9 inh,CYP2C19 inh,CYP2C9 activ,EphB4 antag,CYP2C19 act
CC(C)CN1C(=O)c2ccccc2C1(O)Cc1ccccc1 (stereo not drawn),.,.,.,1.5,.
O=C(NCCOc1ccccc1)c1cncc(Br)c1,32.3,84.0*,0.7,5.4,0.2
C=CCn1c(SCC(=O)Nc2nc(C)cs2)nnc1C(C)NC(=O)c1ccccc1Cl (stereo not drawn),.,.,.,1.1,.
Cc1ccc(S(=O)(=O)NCCCCCC(=O)N(C)C)cc1,0.6,14.0,1,0.5,0.9
Brc1ccc(-c2cnc(-c3cccs3)o2)cc1,59.0*,31.0,0.4,-0.3,0.7
Cc1cc(N2CCN(C(=O)c3ccco3)CC2)n2nc(-c3cccc(F)c3)cc2n1,87.5*,83.4*,0.1,4.7,0.2
O=C(CC1C(=O)N(c2ccc(Cl)cc2)C(=S)N1CCc1ccncc1)Nc1ccc(F)cc1 (stereo not drawn),95.1*,84.6*,0,-5.2,0.2
CC(=O)c1cccc(N(C(=O)c2cnccn2)C(C(=O)NCc2ccccc2)c2ccco2)c1 (stereo not drawn),23.1,53.0*,0.8,-6.0,0.5
O=C(NC1CCCCC1)C(c1ccc2ncccc2c1)N(Cc1ccccc1)C(=O)c1ccc2c(c1)OCCO2 (stereo not drawn),66.9*,80.3*,0.3,0.8,0.2
COc1ccc(S(=O)(=O)N(C)CC(=O)NCc2cccnc2)cc1Cl,-65.2,53.9*,1.7,1.9,0.5
CCCN1CCN(CCCNC(=O)Cn2cc3c(n2)CCCC3)CC1,2.3,9.5,1,.,0.9
O=C(Nc1nccs1)c1sc2ccccc2c1Cl,45.4,28.4,0.5,1.5,0.7

# Assay outcomes from PubChem BioAssay.
